# Source: paper PMC8384837, “Expanding the binding specificity for RNA recognition by a PUF domain”
# Columns and labels:
# Assay in all cases: yeast three-hybrid, YBZ-1, SC-Leu-His + 0.5 mM 3-AT, 4 days
# Details in all cases: tags: N-Gal4 AD-HA kept; label: inside an RPR1-promoter hybrid RNA with tandem MS2 sites; ssRNA
# [1] = biological target: PUM1 PUF domain R8-RWQ (Homo sapiens, UniProt Q14671 828-1176, N1122R;Y1123W)
# Summary of the method: (§1)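 Sequencing with Illumina followed PCR amplification of the repeat regions from transformants grown four days on SC-Leu (input) or SC-Leu-His + 0.5 mM 3-AT (selection). The transformants were strain YBZ-1 with a LexA–MS2 coat fusion and a HIS3 reporter, carrying Pumilio-1 PUF domain libraries and matching RNA elements. The interaction score is the log change in variant frequency from input to selection, computed in log2 with a pseudocount of 1 for absent variants.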
# [2] = biological target: PUM1 PUF domain R8-IYV (Homo sapiens, UniProt Q14671 828-1176, N1122I;Q1126V)
# Summary of the method: as §1
# [3] = biological target: PUM1 PUF domain R8-MYR (Homo sapiens, UniProt Q14671 828-1176, N1122M;Q1126R)
# Summary of the method: as §1
# [4] = biological target: PUM1 PUF domain R5-SRL (Homo sapiens, UniProt Q14671 828-1176, C1007S;Q1011L)
# Summary of the method: as §1
# [5] = biological target: PUM1 PUF domain R3-VCE (Homo sapiens, UniProt Q14671 828-1176, C935V;R936C;Q939E)
# Summary of the method: as §1
# [6] = biological target: PUM1 PUF domain R4-EWG (Homo sapiens, UniProt Q14671 828-1176, N971E;H972W;Q975G)
# Summary of the method: as §1
# [7] = biological target: T1, PUM1 PUF domain R6-LWR (Homo sapiens, UniProt Q14671 828-1176, N1043L;Y1044W;Q1047R)
# T1 sequence: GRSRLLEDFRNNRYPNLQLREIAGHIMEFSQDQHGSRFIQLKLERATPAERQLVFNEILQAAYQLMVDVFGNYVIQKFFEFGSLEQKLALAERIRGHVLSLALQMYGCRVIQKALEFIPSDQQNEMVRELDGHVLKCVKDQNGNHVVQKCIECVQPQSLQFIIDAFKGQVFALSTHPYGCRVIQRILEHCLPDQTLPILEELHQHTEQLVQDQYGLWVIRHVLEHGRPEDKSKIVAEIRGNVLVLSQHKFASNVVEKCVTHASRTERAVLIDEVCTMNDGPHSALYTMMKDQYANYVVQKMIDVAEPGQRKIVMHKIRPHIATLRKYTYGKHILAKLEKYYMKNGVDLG
# Summary of the method: as §1
# [8] = biological target: PUM1 PUF domain R8-SWK (Homo sapiens, UniProt Q14671 828-1176, N1122S;Y1123W;Q1126K)
# Summary of the method: as §1
# [9] = biological target: PUM1 PUF domain R3-GWF (Homo sapiens, UniProt Q14671 828-1176, C935G;R936W;Q939F)
# Summary of the method: as §1
# [10] = biological target: PUM1 PUF domain R1-HLR (Homo sapiens, UniProt Q14671 828-1176, S863H;R864L;Q867R)
# Summary of the method: as §1
sequence,measurement,setting,value
GGCUAGAACUAGUGGAUCCCCCGGCGCCCGGCGGCUCGAGCCCGGGUAAGCGUAAAUAGUCUGCAUGCCGCCGGGCGCCAUGCCUGCAGGUCGACUCUAGAAAACAUG,binding signal,[1],5.71 log2 enrichment (interaction score)
same,binding signal,[2],2.44 log2 enrichment (interaction score)
same,binding signal,[3],4.58 log2 enrichment (interaction score)
GGCUAGAACUAGUGGAUCCCCCGGCGCCCGGCGGCUCGAGCCCGGGUAAGUGUAAAUAGUCUGCAUGCCGCCGGGCGCCAUGCCUGCAGGUCGACUCUAGAAAACAUG,binding signal,[1],6.33 log2 enrichment (interaction score)
same,binding signal,[4],3.16 log2 enrichment (interaction score)
same,binding signal,[5],2.11 log2 enrichment (interaction score)
same,binding signal,[6],3.6 log2 enrichment (interaction score)
same,binding signal,[7],5.05 log2 enrichment (interaction score)
same,binding signal,[8],5.34 log2 enrichment (interaction score)
same,binding signal,[2],2.36 log2 enrichment (interaction score)
same,binding signal,[3],4.65 log2 enrichment (interaction score)
same,binding signal,[9],5.35 log2 enrichment (interaction score)
GGCUAGAACUAGUGGAUCCCCCGGCGCCCGGCGGCUCGAGCCCGGGUAAGUGUUAAUAGUCUGCAUGCCGCCGGGCGCCAUGCCUGCAGGUCGACUCUAGAAAACAUG,binding signal,[4],2.41 log2 enrichment (interaction score)
GGCUAGAACUAGUGGAUCCCCCGGCGCCCGGCGGCUCGAGCCCGGGUAAGUGUAAGUAGUCUGCAUGCCGCCGGGCGCCAUGCCUGCAGGUCGACUCUAGAAAACAUG,binding signal,[5],3.08 log2 enrichment (interaction score)
GGCUAGAACUAGUGGAUCCCCCGGCGCCCGGCGGCUCGAGCCCGGGUAAGUGUACAUAGUCUGCAUGCCGCCGGGCGCCAUGCCUGCAGGUCGACUCUAGAAAACAUG,binding signal,[6],1.12 log2 enrichment (interaction score)
GGCUAGAACUAGUGGAUCCCCCGGCGCCCGGCGGCUCGAGCCCGGGUAAGUGUAAAUUGUCUGCAUGCCGCCGGGCGCCAUGCCUGCAGGUCGACUCUAGAAAACAUG,binding signal,[10],2.68 log2 enrichment (interaction score)
GGCUAGAACUAGUGGAUCCCCCGGCGCCCGGCGGCUCGAGCCCGGGUAAGUGUAAAUCGUCUGCAUGCCGCCGGGCGCCAUGCCUGCAGGUCGACUCUAGAAAACAUG,binding signal,[10],3.24 log2 enrichment (interaction score)
